Growth data for 39 compounds are collected here from PubChem BioAssay (NCI).

The panel holds about 83,000 compounds, 20% with a hit somewhere; the sample as a whole holds those more often.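 Step 1: grow cells in 96-well plates. Step 2: add test compound at a single concentration. Step 3: incubate 48 h. Step 4: record percent growth.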 Values without a mark were called inactive. Activity calls are given as the source filed them. How the source made its calls: active means growth percent below 10; inactive means the rest.

The first experiment relates to SF-268 CNS. Description: NCI-60 one-dose screen, 48 h (100 = growth as untreated, 0 = no growth, -100 = all killed). The note with it: 10 µM.
Regarding `CCCCCCCNc1nc(C=O)ncc1-c1ccc(C(F)(F)F)cc1`, the growth was 98.8%.

In the case of `C#Cc1ccc(-n2c(/C=C/c3ccc4ccccc4n3)nc3ncccc3c2=O)cc1`, the growth is -49.5% (active).

For the compound `O=C1c2ccc3c4c(ccc(c24)C(=O)N1CCNCc1ccccc1)C(=O)N(CCNCc1ccccc1)C3=O`, the growth is 7.12% (active).

For `CCN(CC)Cc1cc(Nc2ccnc3cc(Cl)ccc23)ccc1OC`, the growth is 96.6%.

For the compound `Nc1ccc2c(c1)C1(CCC2)NC(=O)NC1=O` (stereo not drawn), the growth was 100%.

In the case of `O=C(Nc1cccc(Cl)c1)Nc1nccs1`, the growth is 107%.

Turning to `N=C(N)c1ccc(-c2ccc(-c3cccs3)s2)s1`, the growth is -29.3% (active).

For the compound `O=C1NC(=O)N(Cc2ccccc2)CC1Br` (stereo not drawn), the growth is 80.2%.

For `COc1cc(C(=O)N2CCN(c3ccccc3OC)CC2)c(N)cc1OCCCN1CCN(c2ccccc2OC)CC1`, the growth is 110%.

On to `CN(C)CCN=c1nc2c(c(N)n1-c1ccccc1)c(=S)n(-c1ccccc1)c(=S)n2-c1ccccc1`, for which the growth is 24%.

Take `CCOC(=O)c1ccc(NC(=O)Nc2ncc(Cl)cc2Cl)cc1`: the growth was 104%.

`CN(C)N=Nc1nn(C(=O)Nc2ccc(Cc3ccccc3)cc2)c2ccccc12`: the growth is 63.5%.

Regarding `CC(=O)N(C)c1ccc(Nc2ccc(Nc3ccc(N(C)C(C)=O)cc3)c3c2C(=O)c2ccccc2C3=O)cc1`, the growth was 76.5%.

On to `CCOC(=O)C1(CC(C)C)CCOC1=O` (stereo not drawn), for which the growth is 98.7%.

As to `COc1ccc2c(c1)nc(N)c1c3cccnc3cn21`, the growth was 34.4%.

Take `CSCCCNC(=O)c1ccc2c(c1)/C(=C/c1[nH]c(C)cc1C)C(=O)N2`: the growth was 31.6%.

For the compound `COc1cc(Cl)cc(-c2nn(-c3cccc(NC(=O)Nc4ccc(Cl)c(Cl)c4)c3)cc2-c2ccncc2)c1`, the growth is 25.3%.

Turning to `CC1=C(N2CCOCC2)C(N2CCOCC2)=C(C)C(=O)C1=O`, the growth is 93.3%.

As to `COc1cc(-c2nc(Nc3nc4ccccc4s3)[nH]c(=O)c2C#N)cc(OC)c1O`, the growth was 123%.

With `COc1ccc(CN2CCC(N3CCCC3=O)c3cc(Cl)ccc32)cc1` (stereo not drawn), the growth was 108%.

For `CC(=O)O[C@]1(C)CC[C@H]2[C@H](CNCCc3ccc(Cl)cc3)C(=O)O[C@@H]2C2=C(C)C(=O)C[C@H]21`, the growth is 91%.

Consider `COc1ccc(-c2nn(-c3cccc(NC(=O)Nc4cc(C(F)(F)F)cc(C(F)(F)F)c4)c3)cc2-c2ccncc2)cc1Cl`, for which the growth was 9.51% (active).

In the case of `CN(CCc1ccccn1)c1ccccc1`, the growth is 124%.

Turning to `COc1ccc(N=C2C(=Nc3ccc(OC)cc3)N(c3ccc(N(C)C)cc3)C(=S)N2c2ccc(OC)cc2)cc1`, the growth is 90.2%.

Turning to `COc1cc2nc(Nc3cccc(NC(C)=O)c3)nc(N)c2cc1OC`, the growth is 92.3%.

Turning to `C#Cc1ccc(-n2c(/C=C/c3ccc(Cl)c(F)c3)nc3ncccc3c2=O)cc1`, the growth was -61.9% (active).

As to `COc1cccc(Cn2c(-c3nonc3N)nc3ccccc32)c1`, the growth is 42%.

Consider `c1ccc([I+]c2ccccc2)cc1`, for which the growth was 55.7%.

As to `O=C(c1cccs1)c1ccccc1Cc1ccccc1`, the growth was 115%.

On to `COc1ccc(-c2ccc(-c3ccc(C(=N)N)cn3)o2)cc1`, for which the growth was 81.2%.

As to `Nc1c(C(=O)Nc2cccc3ccccc23)sc2nc3c(cc12)C(=O)CCC3`, the growth is 36.1%.

With `COc1ccc(Nc2ccnc(NCCNc3ccnc4cc(Cl)ccc34)n2)cc1`, the growth was 54.5%.

Take `O=C(Nc1ccc(Cl)c([N+](=O)[O-])c1)Nc1nc2ccccc2s1`: the growth was 106%.

For `COc1cc(C(=O)/C=C/c2cc(-c3cc(OC)c(OC)c(OC)c3)n[nH]2)cc(OC)c1OC`, the growth was 4.97% (active).

As for `CC(=O)N1C/C(=C/c2ccc(Cl)cc2)C(=O)/C(=C/c2ccc(Cl)cc2)C1`, the growth is -26.8% (active).

In the case of `COc1cc(/C=N/NC(=O)c2ccccc2Nc2cccc(C(F)(F)F)c2)cc(OC)c1OC`, the growth was 20.4%.

With `O=C1N=NC2=C1c1c3ccccc3c(O)n1CC2`, the growth was 108%.

Turning to `CS(=O)(=O)Nc1cccc(-c2cc(-c3ccccc3Cl)c(C#N)c(N)n2)c1`, the growth was 49.2%.

For `N#Cc1ncc(-c2ccc(C(F)(F)F)cc2)c(NCc2cc(C(F)(F)F)cc(C(F)(F)F)c2)n1`, the growth was 56.8%.

The subject of a further experiment is SF-295 CNS. The description is as above. The note with it: 10 µM.
In the case of `CCCCCCCNc1nc(C=O)ncc1-c1ccc(C(F)(F)F)cc1`, the growth was 103%.

As to `C#Cc1ccc(-n2c(/C=C/c3ccc4ccccc4n3)nc3ncccc3c2=O)cc1`, the growth is -58.3% (active).

Turning to `O=C1c2ccc3c4c(ccc(c24)C(=O)N1CCNCc1ccccc1)C(=O)N(CCNCc1ccccc1)C3=O`, the growth is -28.2% (active).

Take `CCN(CC)Cc1cc(Nc2ccnc3cc(Cl)ccc23)ccc1OC`: the growth is 91%.

As for `Nc1ccc2c(c1)C1(CCC2)NC(=O)NC1=O` (stereo not drawn), the growth was 108%.

For `O=C(Nc1cccc(Cl)c1)Nc1nccs1`, the growth was 97.6%.

Regarding `N=C(N)c1ccc(-c2ccc(-c3cccs3)s2)s1`, the growth was -79.5% (active).

With `O=C1NC(=O)N(Cc2ccccc2)CC1Br` (stereo not drawn), the growth was 136%.

`COc1cc(C(=O)N2CCN(c3ccccc3OC)CC2)c(N)cc1OCCCN1CCN(c2ccccc2OC)CC1`: the growth is 96.9%.

As for `CN(C)CCN=c1nc2c(c(N)n1-c1ccccc1)c(=S)n(-c1ccccc1)c(=S)n2-c1ccccc1`, the growth is -61.5% (active).

With `CCOC(=O)c1ccc(NC(=O)Nc2ncc(Cl)cc2Cl)cc1`, the growth was 96.5%.

Take `CN(C)N=Nc1nn(C(=O)Nc2ccc(Cc3ccccc3)cc2)c2ccccc12`: the growth was 9.64% (active).

As for `CC(=O)N(C)c1ccc(Nc2ccc(Nc3ccc(N(C)C(C)=O)cc3)c3c2C(=O)c2ccccc2C3=O)cc1`, the growth was 81.2%.

On to `CCOC(=O)C1(CC(C)C)CCOC1=O` (stereo not drawn), for which the growth is 99.5%.

Regarding `COc1ccc2c(c1)nc(N)c1c3cccnc3cn21`, the growth was -16.6% (active).

For `CSCCCNC(=O)c1ccc2c(c1)/C(=C/c1[nH]c(C)cc1C)C(=O)N2`, the growth is 29.2%.

Take `COc1cc(Cl)cc(-c2nn(-c3cccc(NC(=O)Nc4ccc(Cl)c(Cl)c4)c3)cc2-c2ccncc2)c1`: the growth was -2.42% (active).

Consider `CC1=C(N2CCOCC2)C(N2CCOCC2)=C(C)C(=O)C1=O`, for which the growth is 97.2%.

Turning to `COc1cc(-c2nc(Nc3nc4ccccc4s3)[nH]c(=O)c2C#N)cc(OC)c1O`, the growth was 116%.

For the compound `COc1ccc(CN2CCC(N3CCCC3=O)c3cc(Cl)ccc32)cc1` (stereo not drawn), the growth was 124%.

Regarding `CC(=O)O[C@]1(C)CC[C@H]2[C@H](CNCCc3ccc(Cl)cc3)C(=O)O[C@@H]2C2=C(C)C(=O)C[C@H]21`, the growth was 105%.

As for `COc1ccc(-c2nn(-c3cccc(NC(=O)Nc4cc(C(F)(F)F)cc(C(F)(F)F)c4)c3)cc2-c2ccncc2)cc1Cl`, the growth was -1.97% (active).

Consider `CN(CCc1ccccn1)c1ccccc1`, for which the growth was 116%.

On to `COc1ccc(N=C2C(=Nc3ccc(OC)cc3)N(c3ccc(N(C)C)cc3)C(=S)N2c2ccc(OC)cc2)cc1`, for which the growth was 2.47% (active).

As for `COc1cc2nc(Nc3cccc(NC(C)=O)c3)nc(N)c2cc1OC`, the growth was 131%.

With `C#Cc1ccc(-n2c(/C=C/c3ccc(Cl)c(F)c3)nc3ncccc3c2=O)cc1`, the growth is -60.1% (active).

`COc1cccc(Cn2c(-c3nonc3N)nc3ccccc32)c1`: the growth was -26.9% (active).

As to `c1ccc([I+]c2ccccc2)cc1`, the growth is 81%.

Take `O=C(c1cccs1)c1ccccc1Cc1ccccc1`: the growth was 98.3%.

With `COc1ccc(-c2ccc(-c3ccc(C(=N)N)cn3)o2)cc1`, the growth was 68.7%.

`Nc1c(C(=O)Nc2cccc3ccccc23)sc2nc3c(cc12)C(=O)CCC3`: the growth is -1.44% (active).

Turning to `COc1ccc(Nc2ccnc(NCCNc3ccnc4cc(Cl)ccc34)n2)cc1`, the growth is 46.1%.

Take `O=C(Nc1ccc(Cl)c([N+](=O)[O-])c1)Nc1nc2ccccc2s1`: the growth was 71%.

Consider `COc1cc(C(=O)/C=C/c2cc(-c3cc(OC)c(OC)c(OC)c3)n[nH]2)cc(OC)c1OC`, for which the growth was 135%.

Take `CC(=O)N1C/C(=C/c2ccc(Cl)cc2)C(=O)/C(=C/c2ccc(Cl)cc2)C1`: the growth is -30.1% (active).

On to `COc1cc(/C=N/NC(=O)c2ccccc2Nc2cccc(C(F)(F)F)c2)cc(OC)c1OC`, for which the growth is -14.8% (active).

For `O=C1N=NC2=C1c1c3ccccc3c(O)n1CC2`, the growth is 99.4%.

Regarding `CS(=O)(=O)Nc1cccc(-c2cc(-c3ccccc3Cl)c(C#N)c(N)n2)c1`, the growth is 7.3% (active).

With `N#Cc1ncc(-c2ccc(C(F)(F)F)cc2)c(NCc2cc(C(F)(F)F)cc(C(F)(F)F)c2)n1`, the growth was 4.36% (active).
